# According to a collection of fitness landscapes (doi:10.1016/j.celrep.2020.107928):
# The full ranking holds about 81,000 sequences; the median of “one-hybrid fitness for binding parS DNA” is about -0.17, and the highest 2% start at about 0.51. The full list was thinned out, with the highest values kept by preference.
# B1: Caulobacter ParB omega fusion; a variant is named by its letters at X, in order, B8GW30 (parent)
# chain: MESVVVGEPGMSEGRRGLGRGLSALLGEVDAAPAQAPGEQLGGSREAPIEILQRNPDQPRRTFREEDLEDLSNSIREKGVLQPILVRPSPDTAGEYQIVAGERAWRAAQRAGLKTVPIMVRELDDLAVLEIGIIENVQRADLNVLEEALSYKVLMEKFERTQENIAQTIGKSXSHVANXMRLLXLPDEVQSYLVSGELTAXHARAIAAAADPVALAKQIIEGGLSVRETEALARKAPNLSAGKSKGGRPPRVKDTDTQALESDLSSVLGLDVSIDHRGSTGTLTITYATLEQLDDLCNRLTRGI
# Variants of: B1
# Test: one-hybrid fitness for binding parS DNA (scaled: cognate 1, non-cognate 0); higher = stronger binding
# Details: with parS DNA site
# Summary of the method: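 The reporter was HIS3, with the binding site 19 bp from the promoter, in E. coli USO used for bacterial one-hybrid selection of Caulobacter ParB libraries with four specificity codons randomised. Growth was on M9 lacking histidine, with 0.1 mM IPTG and 5 mM 3-AT, for 48 hours at 37°C. Illumina sequencing covered plasmids before and after selection; three replicate libraries were pooled and variants with under 10 reads dropped. A fitness score is the log change in variant-to-wild-type read ratio, rescaled to the cognate and non-cognate references.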
row,Variant,one-hybrid fitness for binding parS DNA
1,AALF,≤ 0.2
2,LFAM,≤ 0.2
3,RDEA,≤ 0.2
4,RTEA,0.58
5,RKEA,0.515
6,RHEA,0.512
7,RYEA,0.548
8,FASM,≤ 0.2
9,SHST,≤ 0.2
10,GLPS,≤ 0.2
11,DMPT,≤ 0.2
12,YLIW,≤ 0.2
13,FRKA,≤ 0.2
14,LMTN,≤ 0.2
15,GIRR,≤ 0.2
16,LALL,≤ 0.2
17,RSFG,0.94
18,REFG,≤ 0.2
19,RSFK,≤ 0.2
20,RCFG,1.01
21,RDFG,≤ 0.2
22,RPFG,≤ 0.2
23,AKRC,≤ 0.2
24,QSGM,≤ 0.2

row,Variant,one-hybrid fitness for binding parS DNA
1,MCTL,≤ 0.2
2,TMTY,≤ 0.2
3,MHDG,≤ 0.2
4,WDTK,≤ 0.2
5,RQYA,0.583
6,RQKA,0.701
7,RQPA,≤ 0.2
8,RQHA,0.57
9,RQQA,0.548
10,NQKA,≤ 0.2
11,PQHA,≤ 0.2
12,RQIA,0.42
13,KQQA,≤ 0.2
14,NQHA,≤ 0.2
15,RQVA,0.486
16,PQTA,≤ 0.2
17,WANF,≤ 0.2
18,HAGM,≤ 0.2
19,IYPG,≤ 0.2
20,LMKM,≤ 0.2
21,TYFC,≤ 0.2
22,GSSM,≤ 0.2
23,DQRA,≤ 0.2
24,EQAA,≤ 0.2

row,Variant,one-hybrid fitness for binding parS DNA
1,KQRA,≤ 0.2
2,RQAA,0.571
3,DQSA,≤ 0.2
4,RQSA,0.575
5,KQSA,≤ 0.2
6,RQRA,0.632
7,RQFA,0.532
8,DQAA,≤ 0.2
9,FPAS,≤ 0.2
10,PFLV,≤ 0.2
11,ENLG,≤ 0.2
12,YSQA,≤ 0.2
13,QHET,≤ 0.2
14,ASIT,≤ 0.2
15,GAHR,≤ 0.2
16,MLHS,≤ 0.2
17,VETL,≤ 0.2
18,LASY,≤ 0.2
19,RCTV,≤ 0.2
20,TKMR,≤ 0.2
21,CQLA,≤ 0.2
22,RQWA,0.544
23,RQMA,0.596
24,RQLA,0.568

row,Variant,one-hybrid fitness for binding parS DNA
1,PQMA,≤ 0.2
2,RQCA,0.558
3,PQLA,≤ 0.2
4,NQMA,≤ 0.2
5,TQYS,≤ 0.2
6,HPLV,≤ 0.2
7,ANIE,≤ 0.2
8,RCYW,0.314
9,VLKR,≤ 0.2
10,HEGL,≤ 0.2
11,LRKS,≤ 0.2
12,CVSN,≤ 0.2
13,CQGA,≤ 0.2
14,RQGA,0.563
15,TVTV,≤ 0.2
16,RTNE,≤ 0.2
17,RTNT,0.86
18,RTDT,0.802
19,NTDT,≤ 0.2
20,RTDR,≤ 0.2
21,RTNR,≤ 0.2
22,MPRE,≤ 0.2
23,IDTG,≤ 0.2
24,PPTT,≤ 0.2

row,Variant,one-hybrid fitness for binding parS DNA
1,RHPH,≤ 0.2
2,PTAI,≤ 0.2
3,RWWA,0.254
4,RAWA,0.598
5,RMWA,0.634
6,RPWA,≤ 0.2
7,DLWA,≤ 0.2
8,RLWA,0.648
9,NAWA,≤ 0.2
10,RCWA,0.68
11,PWGP,≤ 0.2
12,CSAK,≤ 0.2
13,HTAP,≤ 0.2
14,VEFT,≤ 0.2
15,QGNA,≤ 0.2
16,YNSE,≤ 0.2
17,QDDR,≤ 0.2
18,TNQC,≤ 0.2
19,APGM,≤ 0.2
20,QNSI,≤ 0.2
21,RHWA,0.486
22,RTWA,0.626
23,RRWA,0.834
24,NRWA,≤ 0.2

row,Variant,one-hybrid fitness for binding parS DNA
1,RKWA,0.58
2,RSWA,0.546
3,RFWA,0.481
4,RGWA,0.282
5,WTTC,≤ 0.2
6,NRTE,≤ 0.2
7,GCLA,≤ 0.2
8,YTTD,≤ 0.2
9,EGCL,≤ 0.2
10,FWSR,≤ 0.2
11,PAVQ,≤ 0.2
12,QHPF,≤ 0.2
13,LPIQ,≤ 0.2
14,RGLP,≤ 0.2
15,RGSP,≤ 0.2
16,RGQG,0.727
17,RGKG,0.896
18,RGQH,≤ 0.2
19,RGVG,0.502
20,RGKP,≤ 0.2
21,RGLH,≤ 0.2
22,RGQP,≤ 0.2
23,RGLG,0.597
24,RGSG,0.771

row,Variant,one-hybrid fitness for binding parS DNA
1,RGSH,≤ 0.2
2,PKPQ,≤ 0.2
3,PRNG,≤ 0.2
4,HPRY,≤ 0.2
5,RGNG,0.801
6,RGNH,≤ 0.2
7,RGAN,≤ 0.2
8,RGCP,≤ 0.2
9,RGCM,≤ 0.2
10,RGDG,0.496
11,RGCG,0.558
12,RGIG,0.47
13,RGAG,0.661
14,RGPG,0.298
15,RGFG,0.504
16,RGYG,0.576
17,PPPF,≤ 0.2
18,VAEC,≤ 0.2
19,FHHI,≤ 0.2
20,RGAI,≤ 0.2
21,LDML,≤ 0.2
22,CFTC,≤ 0.2
23,MHTL,≤ 0.2
24,NSGN,≤ 0.2

row,Variant,one-hybrid fitness for binding parS DNA
1,MIEG,≤ 0.2
2,RGWY,≤ 0.2
3,RGRH,≤ 0.2
4,RGGD,≤ 0.2
5,RGGG,0.64
6,RGHG,0.65
7,RGGH,≤ 0.2
8,RGWR,≤ 0.2
9,RGWG,0.51
10,RGRN,0.341
11,RGHN,≤ 0.2
12,RGRG,0.874
13,RGHP,≤ 0.2
14,KLKH,≤ 0.2
15,KDID,≤ 0.2
16,PVSF,≤ 0.2
17,QEKR,≤ 0.2
18,MRPT,≤ 0.2
19,NPTS,≤ 0.2
20,FQVG,≤ 0.2
21,NYES,≤ 0.2
22,RYDA,0.559
23,RYNA,0.58
24,DYNA,≤ 0.2

row,Variant,one-hybrid fitness for binding parS DNA
1,EYNA,≤ 0.2
2,FRQS,≤ 0.2
3,WVAL,≤ 0.2
4,HINS,≤ 0.2
5,FSFV,≤ 0.2
6,GGMR,≤ 0.2
7,RHIS,0.813
8,RHHD,≤ 0.2
9,RHRD,≤ 0.2
10,RHPS,0.475
11,RHRN,0.374
12,RHRS,0.823
13,RHIP,≤ 0.2
14,RHYS,0.976
15,RHYH,0.223
16,RHID,≤ 0.2
17,RHHS,0.914
18,RHHN,0.391
19,TIDD,≤ 0.2
20,PRIM,≤ 0.2
21,TPSD,≤ 0.2
22,ANRF,≤ 0.2
23,TMCR,≤ 0.2
24,DPAI,≤ 0.2

row,Variant,one-hybrid fitness for binding parS DNA
1,RHLH,0.229
2,RHWP,≤ 0.2
3,RHLS,0.978
4,RHWN,0.305
5,RHLD,≤ 0.2
6,RHWS,0.925
7,TAQE,≤ 0.2
8,RTCV,≤ 0.2
9,LSSK,≤ 0.2
10,YMSG,≤ 0.2
11,SLTS,≤ 0.2
12,RDQG,≤ 0.2
13,RLQG,1.01
14,RMQG,1.01
15,RSQP,≤ 0.2
16,RSQG,0.995
17,RCQG,1.02
18,RSQH,0.296
19,RPQG,≤ 0.2
20,RMQR,0.223
21,RMQQ,≤ 0.2
22,RLQN,0.471
23,RLQD,≤ 0.2
24,FGAV,≤ 0.2

row,Variant,one-hybrid fitness for binding parS DNA
1,AVLG,≤ 0.2
2,GATL,≤ 0.2
3,VSCH,≤ 0.2
4,FRAR,≤ 0.2
5,KNVC,≤ 0.2
6,PTQM,≤ 0.2
7,HSEM,≤ 0.2
8,RIQR,≤ 0.2
9,RTQF,0.213
10,RIQG,0.999
11,RFQG,0.965
12,RIQF,0.272
13,RTQR,≤ 0.2
14,RTQG,1
15,DFQG,≤ 0.2
16,NFQG,≤ 0.2
17,NSFG,≤ 0.2
18,LQRT,≤ 0.2
19,MPTI,≤ 0.2
20,ANTA,≤ 0.2
21,ARCH,≤ 0.2
22,HTWT,≤ 0.2
23,REAT,≤ 0.2
24,RPAT,≤ 0.2

row,Variant,one-hybrid fitness for binding parS DNA
1,RCAT,0.921
2,RSAT,0.869
3,RDAT,≤ 0.2
4,RSAR,≤ 0.2
5,LAGT,≤ 0.2
6,HRLD,≤ 0.2
7,HMAN,≤ 0.2
8,WKAR,≤ 0.2
9,SDCR,≤ 0.2
10,RVTS,0.972
11,RVTH,0.22
12,RVTM,0.299
13,RVTC,0.982
14,RVTK,≤ 0.2
15,RVTN,0.432
16,RVTG,0.992
17,RVTT,0.949
18,RVTP,≤ 0.2
19,RVTF,0.202
20,RVTD,≤ 0.2
21,RVTY,0.459
22,QREG,≤ 0.2
23,GTSR,≤ 0.2
24,ARHM,≤ 0.2

row,Variant,one-hybrid fitness for binding parS DNA
1,EPPR,≤ 0.2
2,HSQW,≤ 0.2
3,LRNA,≤ 0.2
4,RARE,≤ 0.2
5,HIDW,≤ 0.2
6,TFRF,≤ 0.2
7,GVCA,≤ 0.2
8,RPIS,≤ 0.2
9,RSYS,1.01
10,RSIS,0.887
11,RSYP,≤ 0.2
12,RSPS,0.541
13,RSPN,≤ 0.2
14,RCIP,0.228
15,RSID,≤ 0.2
16,RSIP,≤ 0.2
17,RSYH,≤ 0.2
18,RCIS,1.01
19,RSPP,≤ 0.2
